We go through eight compounds from PubChem BioAssay (EPA / NIEHS).

As a reminder, the AC50 is the concentration at which the activity in the assay is half-maximal.

Results filed as inconclusive are left out. The source made the active and inactive calls. The calls were made as follows, unless noted: active = hit-call score of the fitted dose curve at least 0.9, where 1 is the maximum; inactive = score below 0.9.

For test [1], the target named is human RAR-related Orphan Receptor gamma (RORg), RORC (gene 6097) (UniProt P51449). Nature of the test: ATG_RORg_TRANS: Attagene TRANS-FACTORIAL HepG2 Assay for human RAR-related Orphan Receptor gamma (RORg) (AID 2283011; active = hit-call score of the fitted dose curve at least 0.9, where 1 is the maximum). The method, boiled down:
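First, HepG2 liver cells were transfected with GAL4-UAS-driven reporter constructs and the RORg-Gal4 fusion. Next, they were treated with chemical for 24 h. Finally, reporter mRNA was quantified by RT-PCR and capillary electrophoresis, with upward activity fitted against DMSO.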

In test [2] the target is human Thyroid Receptor alpha (THRa1), THRA (gene 7067) (UniProt P10827). Nature of the test: ATG_THRa1_TRANS: Attagene TRANS-FACTORIAL HepG2 Assay for human Thyroid Receptor alpha (THRa1) (AID 2283014; active = hit-call score of the fitted dose curve at least 0.9, where 1 is the maximum). Put shortly: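 Reporter transcript induction, read by capillary electrophoresis of 6-FAM-labelled RT-PCR products, reflects activity of a transfected THRa1-Gal4 fusion in HepG2 liver cells. Cells were dosed for 24 h; activity was fitted in the positive direction against DMSO.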
Chain of human Thyroid Receptor alpha (THRa1), THRA (gene 7067) (P10827 whole entry, looked up, the tested form may be a part): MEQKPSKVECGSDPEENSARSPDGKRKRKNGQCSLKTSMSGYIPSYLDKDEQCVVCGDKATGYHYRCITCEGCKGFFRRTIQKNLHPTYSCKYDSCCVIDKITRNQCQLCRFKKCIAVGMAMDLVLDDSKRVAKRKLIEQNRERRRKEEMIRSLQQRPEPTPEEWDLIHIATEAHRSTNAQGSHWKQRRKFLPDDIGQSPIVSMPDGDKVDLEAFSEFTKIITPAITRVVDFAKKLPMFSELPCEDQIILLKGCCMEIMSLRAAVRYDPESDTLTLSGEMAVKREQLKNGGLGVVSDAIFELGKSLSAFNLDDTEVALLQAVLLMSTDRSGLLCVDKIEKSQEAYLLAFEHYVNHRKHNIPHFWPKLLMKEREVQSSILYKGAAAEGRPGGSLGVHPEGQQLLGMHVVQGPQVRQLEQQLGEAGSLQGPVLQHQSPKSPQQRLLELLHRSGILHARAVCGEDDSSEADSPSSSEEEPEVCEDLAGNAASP

Read-out in test [3]: E-selectin (Homo sapiens) (UniProt P16581)
Nature of the test: BSK_3C_Eselectin: BioMAP Diversity Plus: 3C Assay for Eselectin Biomarker Activity (AID 2283015).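 As to outcome: cell surface E-selectin protein quantified by ELISA 24 h after dosing.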 The note with it: primary human endothelial cells (HUVEC); actives raise or lower the signal. Put shortly: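 ELISA read-out of E-selectin on endothelial monolayers after 24 h chemical treatment. Human umbilical vein primary cells served as the system, with DMSO defining baseline activity for bidirectional fitting.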

Read-out in test [4]: Interleukin-1 alpha (IL1a), IL1A (gene 3552)
Put plainly: BSK_BE3C_IL1a: BioMAP Diversity Plus: BE3C Assay for Interleukin-1 alpha (IL1a) Biomarker Activity (AID 2283016). The conditions noted are these: primary human bronchial epithelial cells; actives raise or lower the signal. The method, boiled down: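 Human primary bronchial epithelial cells (BE3C system) were dosed with compound and IL-1a measured by ELISA 24 h later. Activity was fitted bidirectionally against DMSO baseline; cytotoxicity was tracked in parallel cultures by SRB total-protein staining.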

Read-out in test [5]: Monocyte Chemoattractant Protein-1 (MCP1), CCL2 (gene 6347)
Nature of the test: BSK_3C_MCP1: BioMAP Diversity Plus: 3C Assay for Monocyte Chemoattractant Protein-1 (MCP1) Biomarker Activity (AID 2283017). The conditions noted are these: primary human endothelial cells (HUVEC); actives raise or lower the signal. The method, boiled down:
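ELISA read-out of MCP-1 from human umbilical vein endothelial cell cultures harvested 24 h post-dosing. Gain or loss of signal was fitted relative to DMSO.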

Read-out in test [6]: Monocyte Chemoattractant Protein-1 (MCP1), CCL2 (gene 6347)
Put plainly: BSK_4H_MCP1: BioMAP Diversity Plus: 4H Assay for Monocyte Chemoattractant Protein-1 (MCP1) Biomarker Activity (AID 2283018). The note with it: primary human endothelial cells (HUVEC); actives raise or lower the signal. The method, boiled down: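 Human umbilical vein endothelial cells (4H system) dosed with chemical; MCP-1 measured by ELISA 24 h after dosing. Bidirectional curve fitting against DMSO negative control as baseline; parallel SRB total-protein staining tracks overt cytotoxicity.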

Read-out in test [7]: Human Leukocyte Antigen - DR isotype (HLADR), HLA-DRA (gene 3122)
Nature of the test: BSK_3C_HLADR: BioMAP Diversity Plus: 3C Assay for Human Leukocyte Antigen - DR isotype (HLADR) Biomarker Activity (AID 2283019).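 As to outcome: ELISA of cell-surface HLA-DR on HUVEC 24 h after dosing.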 The note with it: primary human endothelial cells (HUVEC); actives raise or lower the signal. The method, boiled down:
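ELISA readout of surface HLA-DR on human umbilical vein endothelium, taken 24 h after chemical treatment. Gain- and loss-of-signal were both fitted relative to DMSO.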

Read-out in test [8]: Interleukin-8 (IL8), CXCL8 (gene 3576)
Put plainly: BSK_3C_IL8: BioMAP Diversity Plus: 3C Assay for Interleukin-8 (IL8) Biomarker Activity (AID 2283020). The conditions noted are these: primary human endothelial cells (HUVEC); actives raise or lower the signal. The method, boiled down: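 Primary human umbilical vein endothelial cells (3C system) were exposed to test chemical for 24 h, then IL-8 was quantified by ELISA. Responses were fitted bidirectionally against DMSO vehicle as baseline.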

Read-out in test [9]: Monokine induced gamma interferon (MIG), CXCL9 (gene 4283)
Put plainly: BSK_3C_MIG: BioMAP Diversity Plus: 3C Assay for Monokine induced gamma interferon (MIG) Biomarker Activity (AID 2283021). The conditions noted are these: primary human endothelial cells (HUVEC); actives raise or lower the signal. The method, boiled down:
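Primary human umbilical vein endothelial cells in the 3C system were exposed to chemical for 24 h, after which MIG was quantified by ELISA. Activity was fitted bidirectionally against DMSO as negative control and baseline.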

Test [10] concerns the target human Vitamin D Receptor (VDR), VDR (gene 7421) (UniProt P11473). Nature of the test: ATG_VDR_TRANS: Attagene TRANS-FACTORIAL HepG2 Assay for human Vitamin D Receptor (VDR) (AID 2283022; active = hit-call score of the fitted dose curve at least 0.9, where 1 is the maximum). Put shortly:
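Steps: transfect HepG2 with GAL4-UAS-driven reporter constructs; dose compounds 24 h; isolate RNA, reverse-transcribe, PCR-amplify with 6-FAM-labelled primer extension and HpaI digestion; quantify fragments by capillary electrophoresis relative to DMSO.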

The nature of test [11]: BSK_3C_SRB: Viability Assessment in the BioMAP Diversity Plus: 3C Assay (AID 2283023).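 Also: fitted both ways against DMSO so a hit may be signal rise or drop.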 The note with it: primary human endothelial cells (HUVEC). The method, boiled down: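 Absorbance at 560 nm of sulforhodamine B-stained (0.1%) total protein served as a cytotoxicity readout in human umbilical vein endothelial cells, 24 h after chemical treatment. Signal was fitted bidirectionally relative to DMSO.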

Read-out in test [12]: Matrix Metallopeptidase 1 (MMP1), MMP1 (gene 4312)
Put plainly: BSK_BE3C_MMP1: BioMAP Diversity Plus: BE3C Assay for Matrix Metallopeptidase 1 (MMP1) Biomarker Activity (AID 2283024). The note with it: primary human bronchial epithelial cells; actives raise or lower the signal. The method, boiled down: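 Primary human bronchial epithelial cells were dosed with test chemicals, and MMP1 levels were measured by ELISA 24 h later. Data were fitted bidirectionally against DMSO as the negative control and activity baseline.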

A short description of test [13]: BSK_3C_Vis: BioMAP Diversity Plus: 3C Assay for Morphology Visualization (AID 2283025).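 Also: fitted both ways so gain or loss versus DMSO counts.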 The note with it: primary human endothelial cells (HUVEC). The method, boiled down:
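Human umbilical vein endothelial cells in the 3C system were imaged by light microscopy 24 h after chemical dosing to record cell morphology. Activity was fitted bidirectionally against DMSO as negative control and baseline; the endpoint serves as a background control.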

Read-out in test [14]: Pselectin, SELP (gene 6403)
Put plainly: BSK_4H_Pselectin: BioMAP Diversity Plus: 4H Assay for Pselectin Biomarker Activity (AID 2283026). The conditions noted are these: primary human endothelial cells (HUVEC); actives raise or lower the signal. Put shortly: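 Primary human umbilical vein endothelial cells were exposed to test chemical for 24 h, then cell-surface P-selectin was quantified by ELISA. Activity was fitted bidirectionally against DMSO as negative control and baseline.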

Test [15] is described as follows: BSK_4H_SRB: Viability Assessment in the BioMAP Diversity Plus: 4H Assay (AID 2283027).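 Also: cells exposed to compound for 24 h before staining.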 The note with it: primary human endothelial cells (HUVEC). The method, boiled down:
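Human umbilical vein endothelial cells were dosed with chemical and, after 24 h, fixed with 10% TCA, stained with 0.1% sulforhodamine B, and read at 560 nm to give total protein as a cytotoxicity measure. Bidirectional fitting relative to DMSO control.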

Test [16] is described as follows: BSK_BE3C_SRB: Viability Assessment in the BioMAP Diversity Plus: BE3C Assay (AID 2283028). The note with it: primary human bronchial epithelial cells. Put shortly:
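Cells (human bronchial epithelial, primary) are treated with chemicals, and after 24 h the parallel cultures are fixed in 10% TCA. These are then stained with 0.1% SRB and read at 560 nm. Gain or loss of signal is fitted relative to DMSO.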

Read-out in test [17]: Thrombomodulin, THBD (gene 7056)
Nature of the test: BSK_3C_Thrombomodulin: BioMAP Diversity Plus: 3C Assay for Thrombomodulin Biomarker Activity (AID 2283029). The note with it: primary human endothelial cells (HUVEC); actives raise or lower the signal. Put shortly: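 Primary human umbilical vein endothelial cells (3C system) were exposed to chemical for 24 h, then thrombomodulin levels were measured by ELISA. Activity was fitted bidirectionally against the DMSO negative control as baseline.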

Read-out in test [18]: Urokinase-type plasminogen activator receptor (uPAR), PLAUR (gene 5329)
Put plainly: BSK_4H_uPAR: BioMAP Diversity Plus: 4H Assay for Urokinase-type plasminogen activator receptor (uPAR) Biomarker Activity (AID 2283030). The note with it: primary human endothelial cells (HUVEC); actives raise or lower the signal. The method, boiled down:
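Cell-surface uPAR ELISA signal, measured 24 h after dosing human umbilical vein endothelial cells, was analyzed with bidirectional fitting relative to DMSO. Parallel SRB staining of total protein tracked overt cytotoxicity.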

For test [19], the target named is human Retinoid X Receptor beta (RXRb), RXRB (gene 6257) (UniProt P28702). Put plainly: ATG_RXRb_TRANS: Attagene TRANS-FACTORIAL HepG2 Assay for human Retinoid X Receptor beta (RXRb) (AID 2283013; active = hit-call score of the fitted dose curve at least 0.9, where 1 is the maximum). Put shortly:
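HepG2 cells transiently transfected with multiplexed reporter units driven by GAL4-UAS and exogenous chimeric NR-Gal4 proteins; treated 24 h. Reporter mRNA measured by RT-PCR, 6-FAM labelling and capillary electrophoresis; gain-of-signal fitted versus DMSO baseline.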

For test [20], the target named is Retinoic acid receptor RXR-alpha (Homo sapiens) (UniProt P19793). Put plainly: ATG_RXRa_TRANS: Attagene TRANS-FACTORIAL HepG2 Assay for human Retinoid X Receptor alpha (RXRa) (AID 2283012; active = hit-call score of the fitted dose curve at least 0.9, where 1 is the maximum). The method, boiled down: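 HepG2 cells transiently transfected with multiplexed GAL4-UAS reporter units and chimeric NR-GAL4 fusions, dosed 24 h. Reporter mRNA measured by RT-PCR, FAM labelling, HpaI digestion and capillary electrophoresis; gain-of-signal fitted relative to DMSO baseline.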
Chain of Retinoic acid receptor RXR-alpha (Homo sapiens) (P19793 whole entry, looked up, the tested form may be a part): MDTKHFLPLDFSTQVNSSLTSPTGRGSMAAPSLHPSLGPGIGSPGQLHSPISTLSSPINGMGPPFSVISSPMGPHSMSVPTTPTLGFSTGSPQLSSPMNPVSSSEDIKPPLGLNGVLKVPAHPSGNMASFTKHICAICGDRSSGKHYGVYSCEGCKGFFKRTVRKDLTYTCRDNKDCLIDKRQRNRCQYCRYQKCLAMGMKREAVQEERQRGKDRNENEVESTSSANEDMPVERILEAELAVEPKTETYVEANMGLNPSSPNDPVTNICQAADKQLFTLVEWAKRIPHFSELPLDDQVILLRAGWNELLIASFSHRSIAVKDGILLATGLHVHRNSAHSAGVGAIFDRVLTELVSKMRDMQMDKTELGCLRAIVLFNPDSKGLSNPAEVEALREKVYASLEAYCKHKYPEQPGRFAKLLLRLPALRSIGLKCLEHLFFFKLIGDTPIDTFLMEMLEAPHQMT

Chain of human RAR-related Orphan Receptor gamma (RORg), RORC (gene 6097) (P51449 whole entry, looked up, the tested form may be a part): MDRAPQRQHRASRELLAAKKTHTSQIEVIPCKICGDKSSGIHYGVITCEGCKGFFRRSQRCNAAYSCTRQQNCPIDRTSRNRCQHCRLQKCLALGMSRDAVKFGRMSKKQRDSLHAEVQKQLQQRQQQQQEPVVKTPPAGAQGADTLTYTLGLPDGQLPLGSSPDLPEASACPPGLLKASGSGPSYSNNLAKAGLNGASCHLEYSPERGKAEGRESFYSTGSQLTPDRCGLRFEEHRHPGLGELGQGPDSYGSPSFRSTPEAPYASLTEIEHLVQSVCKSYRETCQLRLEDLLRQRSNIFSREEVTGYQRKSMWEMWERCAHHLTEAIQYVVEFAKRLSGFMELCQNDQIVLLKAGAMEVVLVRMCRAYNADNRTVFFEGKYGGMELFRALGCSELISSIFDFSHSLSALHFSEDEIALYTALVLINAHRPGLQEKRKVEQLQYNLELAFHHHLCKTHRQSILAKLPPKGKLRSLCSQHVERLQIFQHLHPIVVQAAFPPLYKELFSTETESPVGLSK
Chain of human Retinoid X Receptor beta (RXRb), RXRB (gene 6257) (P28702 whole entry, looked up, the tested form may be a part): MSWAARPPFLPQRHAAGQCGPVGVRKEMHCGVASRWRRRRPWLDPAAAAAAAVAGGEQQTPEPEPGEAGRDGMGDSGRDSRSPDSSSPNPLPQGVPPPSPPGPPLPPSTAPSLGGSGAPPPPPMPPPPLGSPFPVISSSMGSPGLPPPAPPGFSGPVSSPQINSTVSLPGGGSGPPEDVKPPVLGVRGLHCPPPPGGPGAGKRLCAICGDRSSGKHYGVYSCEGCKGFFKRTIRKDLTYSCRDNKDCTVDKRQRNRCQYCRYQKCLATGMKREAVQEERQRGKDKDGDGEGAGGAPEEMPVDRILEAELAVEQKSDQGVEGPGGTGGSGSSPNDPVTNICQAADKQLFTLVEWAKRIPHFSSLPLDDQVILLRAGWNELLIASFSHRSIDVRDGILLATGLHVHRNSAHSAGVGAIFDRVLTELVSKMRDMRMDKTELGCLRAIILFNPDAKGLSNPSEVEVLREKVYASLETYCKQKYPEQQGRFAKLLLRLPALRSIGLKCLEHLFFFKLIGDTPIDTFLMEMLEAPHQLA
Chain of E-selectin (Homo sapiens) (P16581 whole entry, looked up): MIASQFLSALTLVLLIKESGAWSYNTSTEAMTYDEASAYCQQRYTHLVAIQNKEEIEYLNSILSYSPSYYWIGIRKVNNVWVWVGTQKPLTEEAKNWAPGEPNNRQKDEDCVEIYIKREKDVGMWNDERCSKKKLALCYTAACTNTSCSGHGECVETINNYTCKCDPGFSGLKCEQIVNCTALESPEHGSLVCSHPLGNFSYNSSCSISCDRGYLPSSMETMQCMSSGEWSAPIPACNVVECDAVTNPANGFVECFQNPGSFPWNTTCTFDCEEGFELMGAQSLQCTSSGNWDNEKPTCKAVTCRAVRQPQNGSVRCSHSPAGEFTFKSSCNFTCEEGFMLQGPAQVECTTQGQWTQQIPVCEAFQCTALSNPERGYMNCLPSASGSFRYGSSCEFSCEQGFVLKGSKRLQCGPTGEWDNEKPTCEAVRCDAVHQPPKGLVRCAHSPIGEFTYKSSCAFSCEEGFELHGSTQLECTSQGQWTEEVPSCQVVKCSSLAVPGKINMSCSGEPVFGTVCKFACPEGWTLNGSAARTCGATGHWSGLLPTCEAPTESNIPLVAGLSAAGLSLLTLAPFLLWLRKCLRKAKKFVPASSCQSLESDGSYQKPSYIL
Chain of human Vitamin D Receptor (VDR), VDR (gene 7421) (P11473 whole entry, looked up, the tested form may be a part): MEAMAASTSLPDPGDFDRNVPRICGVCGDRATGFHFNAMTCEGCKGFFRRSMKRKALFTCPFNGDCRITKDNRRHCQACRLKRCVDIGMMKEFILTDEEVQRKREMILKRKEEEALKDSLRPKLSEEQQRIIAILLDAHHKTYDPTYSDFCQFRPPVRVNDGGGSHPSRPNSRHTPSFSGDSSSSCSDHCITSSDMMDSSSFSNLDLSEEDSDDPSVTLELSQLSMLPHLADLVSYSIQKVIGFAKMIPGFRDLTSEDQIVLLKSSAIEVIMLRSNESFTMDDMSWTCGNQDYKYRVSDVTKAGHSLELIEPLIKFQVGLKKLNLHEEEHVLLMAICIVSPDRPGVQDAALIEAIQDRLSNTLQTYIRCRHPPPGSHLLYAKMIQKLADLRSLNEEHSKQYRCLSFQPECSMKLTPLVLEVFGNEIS

In the case of `CCOP(=S)(OCC)SCn1nnc2ccccc2c1=O`, the result in [1], in [2], in [4], in test [5], in [6] and in test [8] was inactive. Further, the result in test [9], in test [10], in test [11], in test [12], in test [13] and in test [14] was inactive. Besides, the outcome in test [15], in test [16], in test [17] and in test [18] was inactive. Further, the AC50 in [3] was 20 µM (active); in [7] it was 33.7 µM (active).
On to `CCCCC(CC)COC(=O)c1c(Br)c(Br)c(Br)c(Br)c1C(=O)OCC(CC)CCCC` (stereo not drawn), for which the compound was called inactive in test [1], in [2], in test [3], in [4], in test [5] and in [6]. The result in [7], in test [8], in test [9], in [10], in test [11] and in [12] was inactive. Moreover, the result in [14], in test [15], in test [16], in test [17] and in test [18] was inactive.
For the compound `Nc1cc2c3c(c1)C(c1ccccc1)=N[C@@H](NC(=O)c1cccnc1)C(=O)N3CC2`, the compound was called inactive in test [1], in [19], in test [3], in test [4], in [5] and in [6]. The outcome in test [7], in test [8], in test [9], in [10], in [11] and in test [12] was inactive. The result in test [14], in [15], in test [16], in [17] and in test [18] was inactive.
Take `Cc1ccc(C(=O)Cl)cc1`: the compound was classed as inactive in [1] and in test [20].
With `N#Cc1cc([N+](=O)[O-])ccc1N`, the call in test [1], in test [19], in test [3], in test [4], in test [5] and in test [6] was inactive. In addition, the outcome in [7], in test [8], in [9], in test [10], in test [11] and in [12] was inactive. In addition, the outcome in test [13], in test [14], in [15], in test [16], in test [17] and in test [18] was inactive.
On to `O=C(O)C(Cl)Cl`, for which the result in [1], in [20], in [2], in test [4], in [5] and in test [6] was inactive. Further, the outcome in test [7], in test [8], in [9], in test [11], in test [12] and in test [14] was inactive. In addition, the outcome in test [15], in [16], in [17] and in test [18] was inactive.
For the compound `ClC(Cl)c1ccccc1`, the compound was classed as inactive in [1], in test [20], in test [19], in [2], in test [4] and in test [5]. Besides, the result in test [6], in test [7], in [8], in test [9], in test [11] and in [12] was inactive. In addition, the result in test [14], in [15], in test [16], in test [17] and in [18] was inactive.
For `Nc1ccc(Cl)cc1`, the outcome in [1], in test [20], in test [19], in test [2], in test [3] and in [4] was inactive. Besides, the outcome in [5], in [6], in test [7], in test [8], in test [9] and in test [11] was inactive. In addition, the result in test [12], in test [14], in [15], in [16], in [17] and in test [18] was inactive.
